# CYP2C9 activ = human CYP2C9 activators, primary screen, biochemical, luminescence | recombinant CYP2C9, luciferin-H conversion; hits give high values; factor 1 = untreated enzyme, 0 = blocked | activation factor at 5 µM | 96,000 compounds, 1.4% hits | Cytochrome P450 2C9 (Homo sapiens), P11712;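 active = activation factor of 2 or more for CYP2C9 at a 5 µM dose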;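 note: 0 = sulfaphenazole-blocked wells and 1 = vehicle-only wells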
# CYP2C19 inhib = blockers of cytochrome P450 2C19 activity – biochemical, luminescence, ADME assay, primary screen. P33261. CYP2C19 Supersomes, luciferin-H EGE luminescence, 30 min. inhibition, % at 5 µM. 96,000 compounds, 21% hits. AID 778, 2007;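 active = CYP2C19 inhibition above a set limit at 5 µM in the primary screen, cut at about 50% in these data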;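 note: plate controls were negative control wells for no effect and 2.5 mM tranylcypromine positive control for full effect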
# Cav32 inh = Cav3.2 calcium influx blockers – cell-based, Fluo-4 calcium fluorescence, FDSS, MLSMR library, primary screen. Voltage-dependent T-type calcium channel subunit alpha-1H (Homo sapiens), O95180. Cav3.2-expressing cells; hits give low values. B-score at 10 µM. 100,000 compounds, 4% hits. AID 449739, 2010;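 active = single-dose well whose peak fluorescence ratio is a statistical outlier from its plate by either plate-standardised score or position-corrected B-score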
# Target sequence (O95180 whole entry, looked up): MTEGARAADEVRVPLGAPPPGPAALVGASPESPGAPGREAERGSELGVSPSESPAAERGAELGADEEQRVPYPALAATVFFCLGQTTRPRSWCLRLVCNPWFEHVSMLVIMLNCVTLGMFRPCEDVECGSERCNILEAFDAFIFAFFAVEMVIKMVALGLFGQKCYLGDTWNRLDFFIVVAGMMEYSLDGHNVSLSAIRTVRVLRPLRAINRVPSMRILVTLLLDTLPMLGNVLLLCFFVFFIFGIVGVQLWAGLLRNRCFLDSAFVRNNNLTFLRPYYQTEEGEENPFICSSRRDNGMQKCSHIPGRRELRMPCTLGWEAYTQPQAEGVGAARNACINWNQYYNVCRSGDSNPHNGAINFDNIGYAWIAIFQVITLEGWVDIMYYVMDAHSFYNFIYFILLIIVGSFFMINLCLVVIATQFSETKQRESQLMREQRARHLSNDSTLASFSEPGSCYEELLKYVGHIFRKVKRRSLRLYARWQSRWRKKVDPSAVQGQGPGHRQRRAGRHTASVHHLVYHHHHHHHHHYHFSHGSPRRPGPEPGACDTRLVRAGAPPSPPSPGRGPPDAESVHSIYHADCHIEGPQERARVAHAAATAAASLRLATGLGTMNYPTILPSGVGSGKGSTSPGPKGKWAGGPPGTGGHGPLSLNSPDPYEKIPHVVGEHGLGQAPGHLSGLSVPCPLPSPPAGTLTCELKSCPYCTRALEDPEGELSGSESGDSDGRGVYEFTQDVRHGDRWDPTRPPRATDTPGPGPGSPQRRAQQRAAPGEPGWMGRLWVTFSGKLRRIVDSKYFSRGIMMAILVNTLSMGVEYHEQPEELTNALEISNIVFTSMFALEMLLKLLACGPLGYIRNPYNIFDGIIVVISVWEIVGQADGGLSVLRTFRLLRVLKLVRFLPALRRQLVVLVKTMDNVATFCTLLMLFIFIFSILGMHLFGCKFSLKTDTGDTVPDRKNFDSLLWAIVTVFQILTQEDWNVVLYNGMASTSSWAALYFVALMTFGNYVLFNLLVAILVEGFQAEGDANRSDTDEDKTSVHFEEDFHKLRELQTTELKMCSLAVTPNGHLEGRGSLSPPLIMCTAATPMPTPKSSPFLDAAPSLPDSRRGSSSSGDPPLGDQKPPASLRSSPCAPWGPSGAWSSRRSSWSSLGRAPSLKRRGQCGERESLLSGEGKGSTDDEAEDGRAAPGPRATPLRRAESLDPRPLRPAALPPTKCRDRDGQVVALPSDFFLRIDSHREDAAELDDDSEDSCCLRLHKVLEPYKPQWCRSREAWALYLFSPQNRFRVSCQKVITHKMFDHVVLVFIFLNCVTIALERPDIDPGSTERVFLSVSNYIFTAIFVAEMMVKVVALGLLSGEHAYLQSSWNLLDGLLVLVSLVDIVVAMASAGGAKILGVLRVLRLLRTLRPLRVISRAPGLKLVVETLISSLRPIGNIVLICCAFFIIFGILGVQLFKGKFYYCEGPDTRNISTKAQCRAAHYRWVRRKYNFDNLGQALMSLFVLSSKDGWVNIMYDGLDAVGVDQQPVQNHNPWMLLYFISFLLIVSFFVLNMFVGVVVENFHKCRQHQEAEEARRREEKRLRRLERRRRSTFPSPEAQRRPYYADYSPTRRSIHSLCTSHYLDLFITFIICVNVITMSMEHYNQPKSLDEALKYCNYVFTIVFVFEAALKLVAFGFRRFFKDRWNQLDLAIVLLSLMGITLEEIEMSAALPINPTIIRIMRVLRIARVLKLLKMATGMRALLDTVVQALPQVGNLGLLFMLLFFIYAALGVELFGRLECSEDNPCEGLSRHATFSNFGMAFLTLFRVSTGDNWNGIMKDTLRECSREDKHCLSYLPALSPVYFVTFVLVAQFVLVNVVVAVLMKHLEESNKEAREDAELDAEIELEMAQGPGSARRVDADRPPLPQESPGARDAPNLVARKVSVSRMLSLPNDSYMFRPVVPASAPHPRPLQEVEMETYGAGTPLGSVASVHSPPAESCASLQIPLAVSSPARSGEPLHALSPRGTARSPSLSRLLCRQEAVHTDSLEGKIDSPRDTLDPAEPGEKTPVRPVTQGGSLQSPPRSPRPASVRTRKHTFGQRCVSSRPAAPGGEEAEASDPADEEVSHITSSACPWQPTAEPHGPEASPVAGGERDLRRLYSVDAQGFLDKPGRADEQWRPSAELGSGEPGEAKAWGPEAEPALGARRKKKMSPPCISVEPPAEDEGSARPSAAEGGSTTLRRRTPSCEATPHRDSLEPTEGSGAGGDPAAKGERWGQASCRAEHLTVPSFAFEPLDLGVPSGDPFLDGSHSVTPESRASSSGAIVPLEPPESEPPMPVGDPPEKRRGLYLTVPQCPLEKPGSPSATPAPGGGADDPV
# CYP2C19 activ = human CYP2C19 activators, primary screen, biochemical, luminescence. Cytochrome P450 2C19 (Homo sapiens), P33261. activation factor at 5 µM. recombinant CYP2C19, luciferin-H EGE luminescence; hits give high values; 0 = fully inhibited enzyme, 1 = untreated enzyme. AID 1025, 2008. 96,000 tested, under 10 active;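 active = activation factor of at least 2 at 5 µM in the primary screen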;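 note: 0 = wells with 2.5 mM tranylcypromine and 1 = vehicle-only wells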
# PTK2B oligo ant = antagonists of Pyk2 self-association, primary screen, Q293 cells, FERM NanoBiT luminescence, HTS; hits give low values; z-score (the deposit names both 25 µM and 10 µM); 99,000 compounds, 0.83% hits; AID 1347419, 2020;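 active = Z-score of -3 or lower, scaled per plate to the spread of control and sample wells; inactive = z-score above -3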;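 note: negative z-score means lost luminescence so less FERM oligomerization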
# CYP2C9 inhib = blockers of cytochrome P450 2C9 activity – biochemical, luminescence, ADME assay, primary screen; P11712; CYP2C9 Supersomes, luciferin-H conversion; inhibition, % at 5 µM; 96,000 compounds, 20% hits; AID 777, 2007;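 active = blocking of liver enzyme CYP2C9 beyond about 50% at 5 µM, limit read from the data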
# Numbers without * were called inactive; x = not tested or not shown. The list is not random: actives were taken first. Their share in the collection is about 27%.
SMILES,CYP2C9 activ,CYP2C19 inhib,Cav32 inh,CYP2C19 activ,PTK2B oligo ant,CYP2C9 inhib
Cc1nn(-c2ccccc2)c2sc(-c3n[nH]c(=S)o3)cc12,0.3,-6,0.17,1.1,-0.3,66*
O=C(OCC(=O)N1CCN(C(=O)c2ccco2)CC1)c1ccc(S(=O)(=O)N2CCCCC2)cc1,0.4,1,0.96,1,1.2,60*
O=C(Cn1ncc2c(=O)oc3ccccc3c21)Nc1nc2ccccc2s1,0.5,12,-0.12,0.9,x,51*
CN1C(=O)c2cccc(NC(=O)CCc3ccccc3)c2C1=O,0.4,70*,0.054,0.3,x,62*
CCOc1cc(S(=O)(=O)N2CCC(C(N)=O)CC2)ccc1F,1.1,-7,0.66,1.1,0.08,-10
Cc1occc1-c1nnc(SCC(=O)Nc2ccccc2-c2ccccc2)n1C,0.2,76*,-0.85,0.2,-0.14,76*
Cc1cccc(NC(=O)CSc2nnc(Cn3cnc4ccccc43)o2)c1,x,x,-1.2,x,1.8,x
CS(=O)(=O)N(CC(=O)NCCSc1ccccc1)c1ccc2c(c1)OCO2,0.4,76*,0.0034,0.2,-0.33,64*
O=C(NCc1cccnc1)c1cnc2sccn2c1=O,1.1,2,0.55,1,x,-11
Cc1cc(=O)[nH]c(N2CCCC2)n1,0.9,17,0.48,0.8,0.87,6
O=C1Cc2ccccc2C(=O)N1Cc1ccccc1,0.7,85*,0.69,0.2,-2.2,26
Cc1onc(-c2c(F)cccc2Cl)c1C(=O)OCn1nnc2ccccc2c1=O,x,x,-1.8,x,-1.5,x
O=[N+]([O-])c1ccc(Cl)c(/C=N/NC(=S)Nc2ccccc2)c1,1,-8,0.1,1.1,-0.1,-4
CN(C)CCNc1oc(COc2ccc(-c3ccccc3)cc2)nc1C#N,0.8,23,-2.4,0.8,-0.7,16
COc1ccc2nc(NC(=O)CN3CCN(C)CC3)sc2c1,1,-6,0.19,1.1,0.43,-5
CCn1c(-c2cc3c(C(F)(F)F)nn(C)c3s2)n[nH]c1=S,0.8,31,0.32,0.7,0.73,22
O=C1CS/C(=C\[N+](=O)[O-])N1c1ccccc1,0.9,6,0.17,0.9,-0.79,6
Cc1ccc(-c2nc3ccccc3[nH]2)cc1NC(=O)/C=C/c1ccco1,0.2,47,-2.2,0.5,-0.9,79*
O=S(=O)(Nc1cccc(-c2cn3cccnc3n2)c1)c1ccc(F)cc1,x,x,x,x,-0.33,x
COc1ccc2c(c1)nc(SCC(=O)c1ccc(Br)s1)n2C,0.5,72*,0.14,0.3,-0.44,51*
N#C/C(=C\c1cn(-c2ccccc2)nc1-c1cccnc1)c1nnc2n1CCCCC2,0.1,59*,1,0.4,-1,93*
CC(C)(C)CC(=O)NC(=S)Nc1ccccc1C(F)(F)F,0.5,41,-2.4,0.6,-0.88,52*
Cc1ccc(NC(=S)NNC(=O)c2nn(C)cc2Cl)cc1,0.9,41,-0.9,0.6,-0.09,9
S=C(Nc1cccc(Cl)c1)NC1CCCCC1,1,27,-4.1*,0.7,0.09,-1
CN(C)[C@H]1N(C(=O)c2ccc(Br)cc2)N=C2c3ccccc3S(=O)(=O)N21,0.4,45,0.26,0.6,-2,57*
SMILES,CYP2C9 activ,CYP2C19 inhib,Cav32 inh,CYP2C19 activ,PTK2B oligo ant,CYP2C9 inhib
CCSc1nc(O)c(Cc2ccccc2)c(=O)[nH]1,1.3,2,0.35,1,0.45,-28
O=C1OC(Nc2ccc3c(c2)OCO3)c2ccccc21 (stereo not drawn),0.7,64*,0.5,0.4,1.3,26
S=C(NCCSCc1ccccc1Cl)Nc1ccccc1,1.9,96*,-6.4*,0,-0.57,-94
O=C1NC2=C(CCc3ccccc32)C(c2ccccc2)N1 (stereo not drawn),x,x,x,x,-0.21,x
COc1ccc(CN(Cc2cccnc2)C(=S)NCCc2ccccc2)cc1OC,0.1,96*,-0.5,0,-2.9,94*
O=C(Nc1nc2ccccc2s1)C1CC(=O)N(c2ccc(F)cc2)C1 (stereo not drawn),0.7,8,-4.6*,0.9,0.44,32
N#Cc1cccc(-c2cn(S(=O)(=O)c3ccc(Cl)cc3)nc2N)c1,0.6,11,0.79,0.9,-0.14,39
Cc1cc(C(=O)CSc2nnc(-c3ccccc3)n2-c2ccccc2)c(C)n1-c1ncn[nH]1,0.4,62*,-0.014,0.4,-3.2*,58*
COC(=O)[C@@]1(Cc2ccc(OC)cc2)[C@H]2c3cc(C(=O)N4CCCC4)n(CCn4cc([N+](=O)[O-])nc4C)c3C[C@H]2CN1C(=O)c1ccccc1,x,x,1.1,x,x,x
CC1CCN(c2nc3ccc(C(=O)N4CCN(Cc5ccccc5)CC4)cc3s2)CC1,0.6,60*,-5.8*,0.4,x,37
CCN1CCN(C(=S)c2ccc(OCC(=O)N3CCOCC3)cc2)CC1,1,6,0.028,0.9,-0.05,-1
CCn1c2ccccc2c2cc(NC(=O)N3CCOCC3)ccc21,1.4,52*,0.68,0.5,-0.3,-43
COc1ccc(-c2noc(CN(C(=O)c3c(-c4ccccc4Cl)noc3C)C(C)C)n2)cc1,0.4,62*,-3.2,0.4,-3,57*
O=c1[nH]c2ccsc2c(=O)n1-c1ccc(F)c(Cl)c1,0.7,30,0.37,0.7,0.76,25
COc1ccc(C2Nc3ccccc3C(=O)N2c2ccc(C)cc2)cc1Cn1nc(C)c([N+](=O)[O-])c1C (stereo not drawn),0.1,53*,-0.052,0.5,-0.62,92*
CCn1c(SCc2ccccc2)nnc1-c1cccs1,x,x,-0.47,x,-0.91,x
CCN1CCN(Cc2ccc(NC(=O)Nc3ccccc3OC)cc2)CC1,0.9,-6,-0.6,1.1,x,6
O=C(NNC(=O)c1ccc(SCC2CCCO2)c([N+](=O)[O-])c1)c1ccc(Cl)c([N+](=O)[O-])c1 (stereo not drawn),0.3,12,0.38,0.9,0.13,74*
CCOc1ccccc1NC(=O)N1CCC(C(=O)c2ccc(F)cc2)CC1,2.5*,83*,-0.87,0.2,-0.23,-153
CCn1cc(S(=O)(=O)CC(=O)Nc2ccc3c(c2)OCCO3)c2ccccc21,0.3,36,-1,0.6,-0.35,70*
COc1ccc2[nH]c3c(N4CCN(Cc5ccc6c(c5)OCO6)CC4)ncnc3c2c1,0.2,58*,-2.4,0.4,-1.4,82*
N#C/C(=C\c1ccc(N2CCCC2)c([N+](=O)[O-])c1)c1nc2ccccc2[nH]1,0.8,31,-1.2,0.7,-2.8,20
O=C(Nc1ccccc1C(=O)O)c1cccc(NC(=O)c2ccc(Br)o2)c1,0.1,2,0.012,1,0.45,91*

# Screening data: PubChem BioAssay, several laboratories
